Source: PubChem BioAssay
The list is not random: actives were taken first. Their share in the collection is about 4.3%.
HGIII-sPLA2 inh: Blocks human group III sPLA2 activity. Q9NZ20. QFRET BODIPY PC-A2 liposome hydrolysis, fluorescence. 370,000 tested, 0.56% active. AID 743126. inhibition, % at 12.2 µM;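 active = inhibition above mean plus 3 SD of compounds lying within the high and low control bounds, cut at about 19% in these data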;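 also: 0% = median of test compound wells and 100% = no enzyme DMSO wells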
Target sequence (Q9NZ20 whole entry, looked up): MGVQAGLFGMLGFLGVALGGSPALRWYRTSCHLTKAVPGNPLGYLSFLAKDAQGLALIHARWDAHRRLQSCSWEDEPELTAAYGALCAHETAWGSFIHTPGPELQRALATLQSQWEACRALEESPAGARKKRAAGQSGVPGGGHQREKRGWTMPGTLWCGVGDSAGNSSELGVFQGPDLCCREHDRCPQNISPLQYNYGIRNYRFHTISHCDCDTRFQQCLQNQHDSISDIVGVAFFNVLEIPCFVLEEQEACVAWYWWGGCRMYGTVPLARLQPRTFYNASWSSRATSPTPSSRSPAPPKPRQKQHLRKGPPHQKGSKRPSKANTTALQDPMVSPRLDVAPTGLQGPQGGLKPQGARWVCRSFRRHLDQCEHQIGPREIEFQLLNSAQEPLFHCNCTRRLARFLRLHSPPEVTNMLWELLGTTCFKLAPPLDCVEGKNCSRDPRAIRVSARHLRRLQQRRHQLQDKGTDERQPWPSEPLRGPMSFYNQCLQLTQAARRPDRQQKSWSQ
ADAM17 inh: inhibits human ADAM17. P78536. recombinant ADAM17, EDANS/DABCYL FRET peptide cleavage. inhibition, % at 6.95 µM. 370,000 tested, 0.83% active;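 active = inhibition above the mean of compounds lying between control limits plus 3 SD, set per campaign, cut at about 8.5% in these data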;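 also: 0% = DMSO-only wells as the low control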
ADAM10 inh: inhibitors of human ADAM10; AID 720582; O14672; inhibition, % at 7 µM; recombinant ADAM10, EDANS/DABCYL FRET peptide cleavage, 3 h; 370,000 tested, 0.62% active;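 active = inhibition above a per-campaign cutoff equal to the mean of compounds falling between control-based bounds plus 3 SD, cut at about 20% in these data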;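 also: 0% = DMSO wells while the 100% control is not disclosed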
FAS-TE inh: FAS thioesterase (human) inhibition; P49327; recombinant FAS-TE, OMFH fluorogenic substrate, fluorescence endpoint; inhibition, % at 15 µM; 360,000 tested, 0.67% active;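 active = compounds whose normalised, plate-corrected inhibition of enzyme fluorescence in the single-dose primary screen is 50% or more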;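 also: 0% = DMSO with enzyme and 100% = substrate without enzyme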
NR3A LBD binder: modulates the human NR3A ligand-binding domain; NR3A LBD differential scanning fluorimetry, Tm shift; 0% = protein alone, 100% = glycine-bound protein; Tm shift relative to glycine control, % at 25 µM; 340,000 tested, 2.5% active; AID 1259313;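 active = melting temperature shift of at least 10% of the positive control shift, at one fixed dose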
An asterisk follows results filed as active; i = inactive; . = not tested or not shown.

SMILES	HGIII-sPLA2 inh	ADAM17 inh	ADAM10 inh	FAS-TE inh	NR3A LBD binder
CCOc1ccc(C(=O)Nc2ccc(NC(=O)c3cccs3)cc2)cc1[N+](=O)[O-]	-1	-4	-11	-10	28*
Cc1ccc(CSC(Nc2ccc(F)cc2)=C(C#N)C#N)cc1	-51	6	21*	21	10
CCC(NC(=O)c1ccc2c(c1)c(C)c(C)n2Cc1ccc(-c2ccccc2C#N)cc1)c1ccccc1 (configuration not stated)	13	-6	-4	.	.
CN(CC(=O)Nc1cccc(F)c1)C(=O)c1cn(-c2ccccc2)nc1-c1ccc(F)cc1	-19	6	19	31	35*
Cc1cc(Cl)c(OCCOCCN2CCC(C)CC2)c(Br)c1	-10	2	2	-9	17*
COCCN(C(=O)COC(=O)c1ccccc1Nc1ccccc1)c1c(N)n(Cc2ccccc2)c(=O)[nH]c1=O	-37	-11	-14	4	19*
COC(=O)[C@]12C[C@H](CC(=O)N3CCSCC3)C(=O)N(Cc3cccc4ccccc34)C1=C[C@H](C1CCCC1)O[C@@H]2C	-5	7	19	.	.
O=C(CNS(=O)(=O)c1cccc(Cl)c1)Nc1ccc(-c2nc3ccccc3s2)cc1	-21	-150	i	-10	23*
COc1ccc2nc(-c3ccc(CN4CCC(c5nc6ccccc6[nH]5)CC4)cc3)c(-c3ccccc3)nc2c1	-9	-68	-289	.	.
COc1cccc(Nc2nc(-c3sc(C)nc3C)cs2)c1	-2	0	1	15	12*
O=C(Nc1ccc(Cl)cc1)N(C1=NCCC1)c1ccc(OC(F)F)cc1	-2	0	0	35	23*
CCOC(=O)[C@]12CCCC=C1N(Cc1ccc(OC)cc1)C(=O)[C@@H]2CC(=O)NCCC(C)C	-3	-1	-2	.	.
Cc1ccc(S(=O)(=O)N/N=C\c2cn(-c3ccccc3)nc2-c2ccccc2)cc1	-27	6	10	36	29*
CCCCCCCCN1C(=O)[C@@H](CC(=O)NCCCOC)C[C@@]2(C(=O)OC)C1=C[C@H](COCc1ccccc1)O[C@@H]2C	1	-4	-4	.	.
O=c1c([N+](=O)[O-])c(O)c2ccccc2n1Cc1ccccc1	-2	2	0	1	10*
COc1ccc(NC(=O)Nc2ccc3c(c2)N(C)C(=O)CS3)cc1OC	7	-3	-11	3	8
Cc1cccc(NC(=O)c2nc[nH]c2C(=O)NCCCCNC(=O)c2[nH]cnc2C(=O)Nc2cccc(C)c2)c1	1	-1	5	-1	13*
O=C(N/N=C/c1ccc(F)cc1)c1cc(-c2ccc3c(c2)OCO3)n[nH]1	17	0	15	-6	29*
O=C(NNc1c2ccccc2nc2ccccc12)c1ccc(O)cc1O	0	-159	-390	13	9
O=C(NCCCN1CCCC1)C1CCN(C(=O)c2cc3sccc3n2Cc2ccc(F)cc2)CC1	-5	0	10	-9	11*
COc1ccc(Nc2nc(Cl)nc(NCc3ccco3)n2)c(OC)c1	-6	0	2	4	1
CCOC(=O)Nc1sc(=S)n(C)c1C	6	-5	4	-8	3
Clc1cccc(Nc2nc(-c3cccnc3)cs2)c1	-16	2	10	16	27*
Cc1ccc(NC(=O)CN(C)C(=O)/C=C/c2ccc3c(c2)OCO3)cc1	2	-28	-80	14	3
Cc1ccc(C(=O)N2CCCCC2)cc1S(=O)(=O)N1CCCCCC1	2	-3	-1	-4	0
SMILES	HGIII-sPLA2 inh	ADAM17 inh	ADAM10 inh	FAS-TE inh	NR3A LBD binder
CCc1ccc(NC(=O)COc2ccc(/C=C(/C#N)c3nc4ccccc4[nH]3)cc2OC)cc1	-9	-12	-31	-6	30*
CC(C)(C)C(=O)/C=C/c1ccc(Oc2ccccc2)cc1	5	0	11	12	10*
Cc1ccc(CN2CCCCC(NC(=O)C(C)(C)C)C2=O)cc1 (configuration not stated)	-3	-2	-2	.	.
COc1ccc(/C=C2/SC(=S)N(Cc3ccccc3)C2=O)cc1O	-3	0	8	16	20*
COc1cc(OC)cc(-c2nnc(SCc3c(F)cccc3Cl)o2)c1	-19	-3	1	36	0
Cc1ccc(C2c3c(n[nH]c3C(C)C)C(=O)N2c2ccccc2)cc1 (configuration not stated)	8	5	-15	.	.
CCc1ccc(C=NN2CCN(Cc3ccc(C)cc3C)CC2)cc1	2	0	5	.	.
O=[N+]([O-])c1ccccc1C=Nn1c(-c2cc(-c3ccccc3)n[nH]2)n[nH]c1=S	9	-3	-8	.	.
Cc1ccc(NC(=O)CN(C)CC(=O)Nc2ccccc2C#N)cc1	-6	-2	2	-3	0
CCc1ccc(NC(=O)C(C)OC(=O)c2cc(=O)[nH]c3ccc(S(=O)(=O)Nc4ccc(F)cc4)cc23)cc1 (configuration not stated)	-5	-2	-9	20	13*
Cc1ccnc(NC(=S)N2CC3CN(c4cccc(C(F)(F)F)c4)CC3C2)c1 (configuration not stated)	7	3	11	.	.
O=C(Nc1nc2c(Cl)ccc(Cl)c2s1)C1CC1	-7	2	-1	6	-3
CSc1cccc(NC(=O)CCCOc2ccc(Cl)cc2Cl)c1	7	-2	-5	29	20*
CCOc1ccc(-c2cccc(NS(=O)(=O)c3cc([N+](=O)[O-])ccc3C)c2)nn1	-25	1	-5	34	11*
COc1ccc(N2CSC3=C(C#N)C(c4cccs4)CC(=O)N3C2)cc1 (configuration not stated)	9	-3	4	-12	19*
O=C(Nc1nc(-c2ccccc2)cs1)C1CCCN(S(=O)(=O)c2ccccc2)C1 (configuration not stated)	-25	9.4*	17	32	5
Cc1ccc(-n2c(SCC(=O)Nc3cccc4ccccc34)nnc2-c2ccccc2)cc1	-3	2	-2	.	.
Nc1nonc1-n1nnc(C(=O)N/N=C/c2cccnc2)c1CSc1ccc(Cl)cc1	-9	-3	2	14	12*
Cc1cccc(C(=O)OCC(=O)c2c(C)[nH]c3ccccc23)c1O	1	-5	-12	33	29*
CCN(CC)C(=O)Oc1cc(=O)n2c3c(cccc13)CCC2	-4	-8	-17	-10	20*
COc1ccc(NC(=O)c2ccc(NC(=O)CSc3nc(N)cc(=O)[nH]3)cc2)cc1	1	-27	-64	-3	11*
COC(=O)[C@]1(Cc2ccccc2)N[C@H](c2ccc(-c3ccc4c(c3)OCO4)cc2)[C@@H]2C(=O)N(C)C(=O)[C@@H]21	4	-3	-6	86*	-2
Cc1ccc(C(C(=O)NC(C)(C)C)N(Cc2ccco2)C(=O)Cn2nnc(-c3cccs3)n2)cc1 (configuration not stated)	0	-1	-11	2	12*
Cn1c(SC/C=C/c2ccccc2)nnc1-c1ccco1	-8	-2	-1	1	12*
